Some test systems named below: NCI-H23 lung; NCI-H226 lung; HOP-62 NSCLC; NCI-H460 lung; HOP-92 NSCLC; A549/ATCC NSCLC; 786-0 renal; COLO 205 colon; NCI-H522 lung.
What all share (assay): NCI-60 one-dose screen, 48 h (100 = growth as untreated, 0 = no growth, -100 = all killed)
What all share (details): 10 µM

About 83,000 compounds went through this panel and 20% of them were active in at least one assay; those are over-represented in the sample as a whole.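 Growth was measured after 48 h exposure to one concentration of compound in 96-well plates. Values under 10 count as active.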 A number with no mark means an inactive call. Active and inactive are the calls of the source.

Turning to `Cc1cc(SC#N)cc(C(C)(C)C)c1O`, the growth in the assay on NCI-H23 lung is 93.1%; in the assay on NCI-H226 lung it was 102%; with HOP-62 NSCLC, 100%; in the assay on NCI-H460 lung it was 104%; in the assay with HOP-92 NSCLC it was 81.7%; in the assay with A549/ATCC NSCLC, 81.9%. The growth in the assay with 786-0 renal and with COLO 205 colon was 101% each time.

With `COc1ccc(/C=C2/SC(=S)NC2=O)c(OC)c1OC`, the growth was 73.9% in the assay with NCI-H23 lung; 81.6% in the assay with NCI-H226 lung; 69.2% in the assay on HOP-62 NSCLC; 90.3% in the assay with NCI-H460 lung; 36.8% in the assay on HOP-92 NSCLC; 73.3% with NCI-H522 lung. For the same compound, the growth was 79.5% with A549/ATCC NSCLC, 87.9% with 786-0 renal and 105% in the assay on COLO 205 colon.

In the case of `CSc1nc(S(C)(=O)=O)nc2[nH]c(=O)[nH]c12`, the growth was 98.8% in the assay with NCI-H23 lung; 101% with NCI-H226 lung; 98.2% in the assay with HOP-62 NSCLC; 116% in the assay on NCI-H460 lung; 97.5% in the assay on HOP-92 NSCLC; 106% in the assay on A549/ATCC NSCLC. Further, the growth in the assay on 786-0 renal was 107%; in the assay with COLO 205 colon it was 106%.

For the compound `CCOC(=O)/C(=C(\C)N)C1CC(=O)NC1=O` (stereo not given), the growth in the assay on NCI-H23 lung was 96.3%; in the assay on NCI-H226 lung, 97.3%; with HOP-62 NSCLC, 107%; with NCI-H460 lung it was 101%; with HOP-92 NSCLC, 112%; with NCI-H522 lung, 102%. Further, the growth was 101% in the assay on A549/ATCC NSCLC, 101% in the assay on 786-0 renal and 109% in the assay on COLO 205 colon.

For the compound `COc1cc2cc(Oc3ccc(NC(=O)Nc4ccc(Cl)c(Cl)c4)cc3)c(C)nc2cc1OC`, the growth was 8.26% (active) in the assay on NCI-H23 lung; 7.74% (active) in the assay on NCI-H226 lung; 55.2% in the assay on HOP-62 NSCLC; 3.68% (active) with NCI-H460 lung; -9.31% (active) with HOP-92 NSCLC; -13.7% (active) in the assay with NCI-H522 lung. The results for the growth with A549/ATCC NSCLC, in the assay with 786-0 renal and with COLO 205 colon were 4.35% (active), 20.3% and 4.03% (active), respectively.

As to `CN(C)c1nc(N)c2nccnc2n1`, the growth with NCI-H23 lung is 87.9%; with NCI-H226 lung, 105%; with HOP-62 NSCLC, 111%; with NCI-H460 lung it was 108%; with HOP-92 NSCLC it was 101%; in the assay on A549/ATCC NSCLC, 99.6%. Moreover, the results for the growth in the assay with 786-0 renal and with COLO 205 colon were 109% and 100%, respectively.

As to `COc1ccc2nc3cc(Cl)ccc3c(N)c2c1`, the growth is -93.9% (active) with NCI-H23 lung; 36.7% with NCI-H226 lung; -94.3% (active) with HOP-62 NSCLC; -75.2% (active) in the assay with NCI-H460 lung; 91.3% in the assay with HOP-92 NSCLC; -73% (active) with A549/ATCC NSCLC. Further, the growth is -98.9% (active) in the assay with 786-0 renal and -87.6% (active) in the assay with COLO 205 colon.

`O=C(c1ccccc1)N(C(=O)c1ccccc1)N1CCCC1`: the growth in the assay with NCI-H23 lung is 96.4%; with NCI-H226 lung, 92.7%; with HOP-62 NSCLC, 104%; in the assay on NCI-H460 lung it was 106%; with 786-0 renal it was 110%; with COLO 205 colon, 110%.

Turning to `CCN(CC)CCCC(C)N=C(C1=C(C(=NC(C)CCCN(CC)CC)c2cccc(OC)c2)C(=O)NC1=O)c1cccc(OC)c1` (stereo not given), the growth in the assay on NCI-H23 lung was -18.4% (active); in the assay on NCI-H226 lung, -43.4% (active); in the assay on NCI-H460 lung, -47.1% (active); in the assay on HOP-92 NSCLC, -66.1% (active); in the assay with NCI-H522 lung, -64.5% (active); with A549/ATCC NSCLC, -81.7% (active). The growth was -8.78% (active) with 786-0 renal and -89.9% (active) with COLO 205 colon.

Regarding `O=[N+]([O-])c1ccc(/C(=C/c2ccccc2)[n+]2ccccc2)cc1`, the growth in the assay on NCI-H23 lung is 113%; in the assay with NCI-H226 lung it was 105%; in the assay with HOP-62 NSCLC it was 110%; in the assay with NCI-H460 lung, 103%; in the assay with A549/ATCC NSCLC, 99.7%; with 786-0 renal, 104%. Besides, the growth with COLO 205 colon is 114%.

`CC1=NN(C(=O)c2nn(-c3ccc(Cl)cc3)cc2O)C(=O)C1`: the growth in the assay with NCI-H23 lung is 52.5%; with NCI-H226 lung, 40.3%; in the assay with HOP-62 NSCLC it was 44.1%; in the assay with NCI-H460 lung, 24%; with A549/ATCC NSCLC, 45.6%; in the assay with 786-0 renal it was 56.5%. The growth in the assay with COLO 205 colon was 53%.

Regarding `O=[N+]([O-])c1ccc(NCSc2ccc(Cl)cc2)cc1`, the growth was 99.4% with NCI-H23 lung; 112% in the assay on NCI-H226 lung; 109% in the assay on HOP-62 NSCLC; 98.2% in the assay on HOP-92 NSCLC; 86.5% with NCI-H522 lung; 96.3% with A549/ATCC NSCLC. The results for the growth in the assay on 786-0 renal and in the assay on COLO 205 colon were 93.4% and 103%, respectively.

As to `Cc1cc(Cl)ccc1Nc1nc(C(F)(F)F)ccc1C(=O)N/N=C/c1c(Cl)cccc1Cl`, the growth was 19% with NCI-H23 lung; 7.42% (active) in the assay with NCI-H226 lung; -4.74% (active) with HOP-62 NSCLC; 1.31% (active) with NCI-H460 lung; -16.7% (active) in the assay on NCI-H522 lung; -63.5% (active) in the assay with 786-0 renal. The growth with COLO 205 colon is -52.8% (active).

As to `Nc1nc(-c2ccc(Cl)cc2)cc(-c2cc3ccccc3oc2=O)n1`, the growth with NCI-H23 lung was 92.5%; with NCI-H226 lung, 88.9%; with HOP-62 NSCLC, 84.7%; with NCI-H460 lung, 101%; in the assay on A549/ATCC NSCLC, 103%; in the assay with 786-0 renal, 95.7%. The growth in the assay on COLO 205 colon is 100%.

On to `C/C(=C/CCC(C)[C@@H]1CC[C@]2(C)C3=C(CC[C@@]12C)[C@@]1(C)CCC(=O)C(C)(C)[C@@H]1CC3)C(=O)O` (stereo not given in full), for which the growth in the assay on NCI-H23 lung was -78.3% (active); in the assay on NCI-H226 lung it was -47.3% (active); in the assay with NCI-H460 lung, -80.7% (active); in the assay on HOP-92 NSCLC, -93.3% (active); in the assay with NCI-H522 lung, -69% (active); with A549/ATCC NSCLC, -56.2% (active). Besides, the results for the growth with 786-0 renal and with COLO 205 colon were -92% (active) and -91% (active), respectively.

For the compound `O=C(NCCCNS(=O)(=O)c1ccc(Cl)cc1)Nc1ccc(-n2cc(-c3ccncc3)c(-c3ccc(Cl)c(O)c3)n2)cc1`, the growth is 42% in the assay on NCI-H23 lung; 41% in the assay with NCI-H226 lung; 13.7% in the assay with NCI-H460 lung; 37.3% in the assay on HOP-92 NSCLC; 40.6% in the assay on NCI-H522 lung; 28.4% in the assay with A549/ATCC NSCLC. Moreover, the growth is 1.59% (active) in the assay on 786-0 renal and 16.4% with COLO 205 colon.

These data come from PubChem BioAssay (NCI).
